Measured values reported in PubChem BioAssay (NCI).
Compounds without any hit were thinned out: in the full panel of roughly 79,000, 15% have a hit. Activity calls are given as the source filed them. No stated cut-off is given here; in the data, active means growth inhibition above about 70%; inactive means the rest.

Experiments:
[1] = NCI Yeast Anticancer Drug Screen. Data for the rad50 strain (AID 155);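 further: 0% = growth of vehicle-only cultures of the same strain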; conditions: S. cerevisiae rad50 strain growth inhibition; at 50.0 µM; active compounds read high
Summary of the method: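 A DNA repair-deficient yeast mutant serves as the test organism; compound-induced growth inhibition is calculated against vehicle-treated cells.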

[2] = NCI Yeast Anticancer Drug Screen. Data for the mec2-1 strain (AID 157); conditions: S. cerevisiae mec2-1 strain, at 50.0 µM, active compounds read high
Summary of the method: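 Compounds were applied to mec2-1 yeast cells. Their growth was then compared with that of vehicle-treated cultures to give growth inhibition.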

[3] = NCI Yeast Anticancer Drug Screen. Data for the sgs1 mgt1 strain (AID 161);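 further: 0% = growth of cultures given vehicle only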; conditions: S. cerevisiae sgs1 mgt1 strain, at 50.0 µM, active compounds read high
Summary of the method: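 This yeast growth screen uses a strain with defined DNA-repair lesions; compound-treated growth is compared with vehicle-treated growth.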

[4] = NCI Yeast Anticancer Drug Screen. Data for the cln2 rad14 strain (AID 165);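 further: 0% = growth equal to vehicle treated cultures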; conditions: S. cerevisiae cln2 rad14 strain, at 50.0 µM, active compounds read high
Summary of the method: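 Strain: cln2 rad14 yeast, altered in cell cycle control and DNA damage repair. Read-out: growth inhibition vs vehicle.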

[5] = NCI Yeast Anticancer Drug Screen. Data for the bub3 strain (AID 167); conditions: S. cerevisiae bub3 mutant strain, at 50.0 µM, active compounds read high
Summary of the method: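 Inhibition values come from growth of compound-treated mutant yeast normalised to vehicle-treated controls.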

[6] = NCI Yeast Anticancer Drug Screen. Data for the mlh1 rad18 strain (AID 175); conditions: S. cerevisiae mlh1 rad18 strain growth inhibition; at 50.0 µM; active compounds read high
Summary of the method: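 A repair-deficient yeast strain is exposed to test compound, and growth is scored relative to vehicle-treated controls.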

Measured: growth inhibition

CC(=O)N=C1CSc2ccccc2N1C
inactive: [1] -1.15% | [2] -7.2% | [3] -7.9% | [4] -40.4% | [5] -15.5% | [6] -8.9%

O=C1CC(O)C2C(=O)c3c(c(Cl)c4ccccc4c3O)C(=O)C2C1 (stereo not drawn)
inactive: [1] 12.1% | [2] 12.4% | [3] 10.2% | [4] 4.75% | [5] 3.85% | [6] 20.3%

CCN(CC)CCOc1c(C)cccc1C
inactive: [1] -5.15% | [2] 3.45% | [3] -13.1% | [4] -14.2% | [5] 12.1% | [6] -2%

CC12CCC(C(=O)n3c1nc1ccccc13)C(C)(C)O2 (stereo not drawn)
inactive: [1] 8.15% | [2] -6.85% | [3] -7.45% | [4] 4% | [5] 4.25% | [6] -12.3%

NC(=O)NCC(N)C(=O)O (stereo not drawn)
inactive: [1] -4.75% | [2] -5.2% | [3] -2.3% | [4] 1.55% | [5] 1.55% | [6] -1.9%

Cc1ccc(Cl)cc1NC(=S)N(C)C
inactive: [1] 15.9% | [2] 16.1% | [3] 34.7% | [4] 3.75% | [5] 50.2% | [6] 24.5%

CC(=O)OCCCC(=O)Nc1cc([N+](=O)[O-])ccc1OCc1ccccc1
inactive: [1] 12.4% | [2] -3.35% | [3] 3.45% | [4] -6.35% | [5] 5.7% | [6] 8.45%

CN(C=O)C1CCC2C3CC=C4CC(OC=O)CCC4(C)C3CCC21C (stereo not drawn)
inactive: [1] 1.35% | [2] 11.3% | [3] 3.85% | [4] 5.95% | [5] -2.9% | [6] -2%

Clc1cccc(Cl)c1C(Nc1ncccn1)Nc1ncccn1
inactive: [1] 12.2% | [2] 14.8% | [3] 12.1% | [4] -16.4% | [5] 9.6% | [6] 20.4%

S=c1nc(NCc2ccccc2)[nH]c2[nH]ncc12
inactive: [1] -6.55% | [2] -17.2% | [3] -1.6% | [4] -17.2% | [5] -21% | [6] -2.55%

COc1ccc2c(c1)C1(C)CCCC(C)(CO)C1CC2 (stereo not drawn)
inactive: [1] 37% | [2] -0.3% | [3] 20.2% | [4] 3.95% | [5] 1.4% | [6] -10.8%

Cc1ccc2nc(N/N=C/c3sccc3C)cc(C)c2c1
inactive: [1] -24.3% | [2] -19.9% | [3] -20.9% | [4] -3.25% | [5] -30.1% | [6] -21.4%

CNC(=O)c1ccc(C(=O)NC)cc1
inactive: [1] -19.1% | [2] -26.1% | [3] -42.9% | [4] 3.95% | [5] -41.9% | [6] -1.75%

CCNc1ccc2c(c1)C(=O)c1ccccc1-2
inactive: [1] 28.9% | [2] 7.5% | [3] 17.4% | [4] 3.6% | [5] -4.05% | [6] -0.05%

CC12CCC(=O)C=C1CCC1C2C(=O)CC2(C)C1CCC2(O)C(=O)Cn1c(=O)cc[nH]c1=O (stereo not drawn)
inactive: [1] 10.1% | [2] 7.75% | [3] 25.6% | [4] 11.8% | [5] 0.3% | [6] 7.65%

CN(C)c1ccc(/C=N\N=C\c2ccco2)cc1
inactive: [1] 7.65% | [2] -3.2% | [3] 22.6% | [4] -40.2% | [5] -7.55% | [6] 10.1%

Cc1c[nH]c2nc(C)n(-c3ccc(F)cc3)c(=N)c12
inactive: [1] 4.1% | [2] 2.4% | [3] -9.05% | [4] -14.6% | [5] 5.3% | [6] 5.3%

CCCCCCC(=O)c1ccco1
inactive: [1] 2.4% | [2] -18.6% | [3] -1.05% | [4] 14.9% | [5] -1.75% | [6] -11.8%

Cc1cc(C)c(NC(=O)C(Br)C(Br)c2ccccc2)c(C)c1 (stereo not drawn)
inactive: [1] 11.6% | [2] -5.6% | [3] 5.1% | [4] 23.8% | [5] 2.15% | [6] 21.4%

O=c1c(O)c(-c2ccc(O)cc2O)oc2cc(O)cc(O)c12
inactive: [1] -8.35% | [2] -29.2% | [3] -3.55% | [4] 3.5% | [5] -19.4% | [6] -26.8%

CCCCCCCCCCCCCCC(O)CO (stereo not drawn)
inactive: [1] -11.3% | [2] -12.7% | [3] -4.45% | [4] -102% | [5] -27.1% | [6] -20.9%

FS(F)(F)(F)(F)c1cccc(NC(=S)SCc2ccc3c(c2)OCO3)c1
active: [1] 97.6% | [2] 99% | [3] 98.8% | [4] 99.3% | [5] 98.8% | [6] 98.3%

N#Cc1ccc(CCc2ccccc2)cc1
inactive: [1] 1.2% | [2] -3.75% | [3] 18.6% | [4] 10.4% | [5] 2.95% | [6] -2.05%

COc1ccc(/C=N/Nc2nc(C)c(C)s2)cc1
inactive: [1] 30.9% | [2] 18.4% | [3] 53.4% | [4] 11.4% | [5] 7.35% | [6] 55.8%

Cc1cc(N(CCC#N)CCC#N)ccc1C=Nc1ccc(C(=O)NN2C(=O)/C(=C/c3ccc(N(CCC#N)CCC#N)cc3)N=C2c2cc([N+](=O)[O-])ccc2Cl)cc1
inactive: [1] 17.9% | [2] 10.1% | [3] 2.6% | [4] 24% | [5] 4.7% | [6] 7.8%

COc1cccc2c1CC/C(=C\c1ccccn1)C2=O
active: [1] 98.5% | [2] 99.1% | [3] 98.9% | [4] 97.8% | [5] 98.8% | [6] 99.2%

CCN(CC)CCOC1(Cc2ccccn2)CCCCC1
inactive: [1] 1.2% | [2] 15.2% | [3] 6.7% | [4] 21.3% | [5] -0.4% | [6] -9.75%

CCOC(=O)Cn1c2ccccc2c(=O)c2cc(C)c(C)c(C#N)c21
inactive: [1] 13.4% | [2] -12.9% | [3] -11.6% | [4] 9% | [5] 8.5% | [6] 8.1%

CC(C)=C1CC(=O)NC1=O
inactive: [1] -10.8% | [2] 17.1% | [3] -3.2% | [4] 6.35% | [5] -6.05% | [6] 0.55%

CC(C)CSC(SCC(C)C)C(O)C(O)C(O)CO (stereo not drawn)
inactive: [1] -6.85% | [2] 3% | [3] 5.4% | [4] -35.2% | [5] 10.2% | [6] 6%

CCN(C(=S)Nc1cccc(OC)c1)c1ccccc1
inactive: [1] -17.2% | [2] -36.9% | [3] 18% | [4] -1.45% | [5] -17.1% | [6] -6.8%

CS(=O)(=O)OCCCCOS(=O)(=O)CF
inactive: [1] -36.9% | [2] -35% | [3] -31.4% | [4] -14.2% | [5] -8.7% | [6] -20%

ClCC1CCC(CCl)CC1 (stereo not drawn)
inactive: [1] -31.6% | [2] -18.4% | [3] -15.2% | [4] -5.95% | [5] -21.7% | [6] -16.1%

CCN1C(=O)C(N=[N+]=[N-])(c2ccccc2)C(=O)c2ccccc21 (stereo not drawn)
inactive: [1] 10.5% | [2] -8.5% | [3] -16.7% | [4] 6.6% | [5] 2.45% | [6] 0.65%

CN1c2ccccc2Oc2ccc3ccccc3c21
inactive: [1] 13.8% | [2] -24.6% | [3] 0.95% | [4] -4.3% | [5] -8.2% | [6] 12.8%

CSc1nc(N)c(C(N)=O)cc1C#N
inactive: [1] 5.45% | [2] 2.6% | [3] -5.4% | [4] -32.8% | [5] -16.6% | [6] 8.55%

COC(=O)c1ccccc1NC(=O)C(=O)NNC(=O)c1ccncc1
inactive: [1] 10.3% | [2] -3% | [3] -4.4% | [4] 7.55% | [5] -0.8% | [6] 22.1%

O=[N+]([O-])c1cc(NC(=S)SCc2ccc3c(c2)OCO3)ccc1Cl
active: [1] 82.7% | [2] 72.2% | [3] 76.7% | [6] 78%
inactive: [4] 42.8% | [5] 56.4%
